Results: PubChem BioAssay (NCI)
The panel holds about 83,000 compounds, 20% with a hit somewhere; the sample as a whole holds those more often.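 A percent growth of 40 corresponds to 60% growth inhibition; 0 means no net growth; -100 means all cells died. Active threshold: below 10.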 The source made the active and inactive calls.

Key:
Test in all cases: NCI-60 one-dose screen, 48 h (100 = growth as untreated, 0 = no growth, -100 = all killed)
Conditions in all cases: 10 µM unless noted
NCI-H23 lung = system: NCI-H23 lung
NCI-H322M lung = system: NCI-H322M lung
HOP-62 NSCLC = system: HOP-62 NSCLC
NCI-H460 lung = system: NCI-H460 lung
HOP-92 NSCLC = system: HOP-92 NSCLC
NCI-H522 lung = system: NCI-H522 lung
A549/ATCC NSCLC = system: A549/ATCC NSCLC
786-0 renal = system: 786-0 renal
COLO 205 colon = system: COLO 205 colon
DU-145 prostate = system: DU-145 prostate
K-562 leukemia = system: K-562 leukemia
MALME-3M melanoma = system: MALME-3M melanoma
MDA-MB-231 breast = system: MDA-MB-231 breast
RXF 393 renal = system: RXF 393 renal
SF-268 CNS = system: SF-268 CNS
SF-295 CNS = system: SF-295 CNS
SF-539 CNS = system: SF-539 CNS
UACC-257 melanoma = system: UACC-257 melanoma
M14 melanoma = system: M14 melanoma
HCT-15 colon = system: HCT-15 colon

Measured: growth

COc1ccc(/C=C/C(=O)c2c(C)nc3ccccc3c2/C=C/c2ccccc2)c(OC)c1
inactive: NCI-H23 lung 73.4% | NCI-H322M lung 89.3% | HOP-62 NSCLC 108% | NCI-H460 lung 80.3% | HOP-92 NSCLC 66.8% | NCI-H522 lung 70.5% | A549/ATCC NSCLC 78.5% | 786-0 renal 94.1% | COLO 205 colon 94.7% | DU-145 prostate 90.4% | K-562 leukemia 69.6% | MALME-3M melanoma 106% | MDA-MB-231 breast 68.9% | RXF 393 renal 89.6% | SF-268 CNS 80.7% | SF-295 CNS 90.9% | SF-539 CNS 100% | UACC-257 melanoma 104% | M14 melanoma 97.3% | HCT-15 colon 72.2%

O=Cc1c(OCc2cnnn2CC(=O)Nc2ccc(Br)cc2)ccc2ccccc12
inactive: NCI-H23 lung 86.4% | NCI-H322M lung 96.1% | HOP-62 NSCLC 97.7% | NCI-H460 lung 97.3% | HOP-92 NSCLC 85.7% | NCI-H522 lung 77.2% | A549/ATCC NSCLC 91.6% | 786-0 renal 102% | COLO 205 colon 106% | DU-145 prostate 96.9% | K-562 leukemia 91.4% | MALME-3M melanoma 88.4% | MDA-MB-231 breast 84.4% | RXF 393 renal 100% | SF-268 CNS 92.7% | SF-295 CNS 88.9% | SF-539 CNS 96.3% | UACC-257 melanoma 87% | M14 melanoma 98.6% | HCT-15 colon 80.4%

COc1cc(C(=O)NN=C2c3ccccc3-c3ccccc32)cc(OC)c1OC
inactive: NCI-H23 lung 62% | NCI-H322M lung 54% | HOP-62 NSCLC 36.6% | NCI-H460 lung 11.2% | HOP-92 NSCLC 42.4% | NCI-H522 lung 15% | A549/ATCC NSCLC 43.6% | 786-0 renal 41.9% | DU-145 prostate 49.7% | K-562 leukemia 13.9% | MALME-3M melanoma 44.4% | MDA-MB-231 breast 49.1% | RXF 393 renal 16.7% | SF-268 CNS 45.1% | UACC-257 melanoma 38.1% | M14 melanoma 17.6% | HCT-15 colon 27.2%
active: COLO 205 colon 2.88% | SF-295 CNS -0.172% | SF-539 CNS 4.99%

CCOc1ccc(-c2nonc2NC(=O)c2cccc(C)c2)cc1OCC
active: HOP-92 NSCLC -8.71%
inactive: NCI-H23 lung 78.9% | NCI-H322M lung 93.1% | HOP-62 NSCLC 96.9% | NCI-H460 lung 55.9% | NCI-H522 lung 84% | A549/ATCC NSCLC 65.4% | 786-0 renal 73.9% | COLO 205 colon 36.8% | DU-145 prostate 80.5% | K-562 leukemia 11% | MALME-3M melanoma 59.6% | MDA-MB-231 breast 76.5% | RXF 393 renal 65.3% | SF-268 CNS 84.1% | SF-295 CNS 27.8% | SF-539 CNS 80.8% | UACC-257 melanoma 89.4% | M14 melanoma 71.3% | HCT-15 colon 65.2%

CCOC(=O)C1=CN(C)C=C(C(=O)OCC)C1c1cc(Br)c(OCC)c(OC)c1
inactive: NCI-H23 lung 65.9% | NCI-H322M lung 98.6% | HOP-62 NSCLC 55.6% | NCI-H460 lung 34.5% | NCI-H522 lung 52.2% | A549/ATCC NSCLC 66.1% | 786-0 renal 59.9% | DU-145 prostate 84% | MDA-MB-231 breast 36.8% | RXF 393 renal 49.9% | SF-268 CNS 73.3% | SF-539 CNS 58.9% | HCT-15 colon 14.7%
active: HOP-92 NSCLC 2.87% | COLO 205 colon -59.7% | K-562 leukemia -20.4% | MALME-3M melanoma -1.58% | SF-295 CNS -47.3% | UACC-257 melanoma -50% | M14 melanoma -37.3%

O=C(N/N=C/c1ccccc1Cl)C(=O)Nc1cccc(C(F)(F)F)c1
inactive: NCI-H23 lung 105% | NCI-H322M lung 108% | HOP-62 NSCLC 106% | NCI-H460 lung 99.4% | HOP-92 NSCLC 92.2% | NCI-H522 lung 105% | A549/ATCC NSCLC 88.8% | 786-0 renal 103% | COLO 205 colon 113% | DU-145 prostate 101% | K-562 leukemia 85.3% | MALME-3M melanoma 111% | MDA-MB-231 breast 99.3% | RXF 393 renal 97.9% | SF-268 CNS 105% | SF-295 CNS 87.7% | SF-539 CNS 102% | UACC-257 melanoma 103% | M14 melanoma 105% | HCT-15 colon 97.1%

COC(=O)/C(CCC=C(C)C)=C1\[C@@H](OC(C)=O)C[C@@]2(C)[C@H]1CC(=O)N[C@H]1[C@@]3(C)CCNC(=O)[C@@H](C)[C@@H]3CC[C@@]12C
inactive: NCI-H23 lung 99.2% | NCI-H322M lung 98.3% | HOP-62 NSCLC 106% | NCI-H460 lung 109% | HOP-92 NSCLC 106% | NCI-H522 lung 96.6% | A549/ATCC NSCLC 106% | 786-0 renal 96.2% | COLO 205 colon 109% | DU-145 prostate 107% | K-562 leukemia 101% | MALME-3M melanoma 101% | MDA-MB-231 breast 102% | RXF 393 renal 112% | SF-268 CNS 101% | SF-295 CNS 101% | SF-539 CNS 103% | UACC-257 melanoma 104% | M14 melanoma 98.5% | HCT-15 colon 106%

O=C(CCc1nnc2sc(Cc3ccccc3Cl)nn12)c1nc2ncccc2[nH]1
inactive: NCI-H23 lung 89.9% | NCI-H322M lung 93.5% | HOP-62 NSCLC 92.3% | NCI-H460 lung 97.8% | HOP-92 NSCLC 78.4% | NCI-H522 lung 81.5% | A549/ATCC NSCLC 104% | 786-0 renal 105% | COLO 205 colon 109% | DU-145 prostate 101% | K-562 leukemia 102% | MALME-3M melanoma 94.4% | MDA-MB-231 breast 73% | RXF 393 renal 104% | SF-268 CNS 85.5% | SF-295 CNS 99.6% | SF-539 CNS 94.2% | UACC-257 melanoma 107% | M14 melanoma 96.5% | HCT-15 colon 98.9%

NC1(N2SC(S)=C3CCCC=C32)CCCCC1
inactive: NCI-H23 lung 105% | NCI-H322M lung 99.8% | HOP-62 NSCLC 101% | NCI-H460 lung 107% | HOP-92 NSCLC 96.6% | NCI-H522 lung 81.9% | A549/ATCC NSCLC 100% | 786-0 renal 106% | COLO 205 colon 107% | DU-145 prostate 98.3% | K-562 leukemia 84.9% | MALME-3M melanoma 102% | MDA-MB-231 breast 107% | RXF 393 renal 129% | SF-268 CNS 96.3% | SF-295 CNS 115% | SF-539 CNS 104% | UACC-257 melanoma 99.8% | M14 melanoma 101% | HCT-15 colon 108%

COc1ccc(CCN2C(=O)CCSC2=S)cc1OC
inactive: NCI-H23 lung 103% | NCI-H322M lung 101% | HOP-62 NSCLC 97.5% | NCI-H460 lung 102% | HOP-92 NSCLC 87% | NCI-H522 lung 48.3% | A549/ATCC NSCLC 97.6% | 786-0 renal 44.2% | COLO 205 colon 114% | DU-145 prostate 67.6% | K-562 leukemia 80.9% | MALME-3M melanoma 101% | MDA-MB-231 breast 106% | RXF 393 renal 90.7% | SF-268 CNS 97.1% | SF-295 CNS 98.7% | SF-539 CNS 89.7% | UACC-257 melanoma 96.6% | M14 melanoma 105% | HCT-15 colon 86.2%

Cc1cc(Br)c(N)c(Br)c1
inactive: NCI-H23 lung 97% | NCI-H322M lung 105% | HOP-62 NSCLC 87.9% | NCI-H460 lung 104% | HOP-92 NSCLC 106% | NCI-H522 lung 86.3% | A549/ATCC NSCLC 73.3% | 786-0 renal 93.3% | COLO 205 colon 106% | DU-145 prostate 108% | K-562 leukemia 90% | MALME-3M melanoma 104% | MDA-MB-231 breast 103% | RXF 393 renal 106% | SF-268 CNS 106% | SF-295 CNS 95.9% | SF-539 CNS 95.5% | UACC-257 melanoma 77.5% | M14 melanoma 89.3% | HCT-15 colon 96.1%

COc1ccc(Cn2c(Br)c3c(c2Br)-c2nc(NC(=O)c4ccc(OC)cc4)sc2CC3)cc1
inactive: NCI-H23 lung 81.3% | NCI-H322M lung 56.4% | HOP-62 NSCLC 68.6% | NCI-H460 lung 77.4% | HOP-92 NSCLC 50.6% | NCI-H522 lung 72% | A549/ATCC NSCLC 79.7% | 786-0 renal 61.8% | COLO 205 colon 103% | DU-145 prostate 78% | K-562 leukemia 79.2% | MDA-MB-231 breast 52.6% | RXF 393 renal 57% | SF-268 CNS 72% | SF-295 CNS 57.7% | SF-539 CNS 52.1% | UACC-257 melanoma 78.5% | M14 melanoma 80.4% | HCT-15 colon 92.8%
active: MALME-3M melanoma 4.4%

O=C(Nc1ccc(Br)cc1F)c1cc(F)ccc1O
active: NCI-H23 lung 3.95% | HOP-62 NSCLC 2.13% | NCI-H460 lung 3.38% | HOP-92 NSCLC -11.3% | NCI-H522 lung -1.14% | A549/ATCC NSCLC 9.75% | 786-0 renal -4.66% | K-562 leukemia 8.73% | MALME-3M melanoma -21% | MDA-MB-231 breast -25.5% | RXF 393 renal 4.59% | SF-295 CNS -58.3% | SF-539 CNS 4.66% | UACC-257 melanoma -11.2% | M14 melanoma -11.3% | HCT-15 colon 2.25%
inactive: NCI-H322M lung 10.4% | COLO 205 colon 16.2% | DU-145 prostate 15.4% | SF-268 CNS 12.6%
